Data on 39 molecules can be found in PubChem BioAssay AID504340 (NMMLSC, 2011).

Values joined by “and” are separate entries in the source; they are usually repeats but may differ in a detail not shown here. Equal values may be shown once. Active and inactive are the calls of the source.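 The calls were made as follows: active = GFP response above 150% of the DMSO control; inconclusive = Under 70 cell events counted for a yeast strain; inactive = the rest.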

The assay can be described thus: yeast TOR pathway CIT2-GFP reporter retest – flow cytometry, third cherry pick, single plex, confirmation (AID 504340).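 Also: median GFP fluorescence over all cells with no mother versus daughter split; sample signal as a ratio to the plate DMSO mean so 100% equals DMSO.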 The settings on record: S. cerevisiae CIT2-GFP strain, 3 h, at 10 µM, active compounds read high.
Take `C/C(=N\NC(=O)c1cccc2ccccc12)c1cccnc1`: the GFP response vs DMSO is 91.2% (inactive).

Consider `Cc1cn2c(N)c(C=C3C=C(Cl)C(=O)C(Cl)=C3)c(=O)nc2s1`, for which the GFP response vs DMSO is 101% (inactive).

As for `COc1ccc(N/C=C/C(=O)c2ccc(Cl)cc2)cc1`, the GFP response vs DMSO is 107% (inactive).

`CCC(C)Nc1nc(N)c([N+](=O)[O-])c(Nc2ccccc2OC)n1` (centres undefined): the GFP response vs DMSO is 114% (inactive).

Turning to `Nc1ccc(O)c2c1C(=O)c1ccccc1C2=O`, the GFP response vs DMSO is 107% (inactive).

Take `Cc1cccc(N/C=C/C(=O)c2ccc(Cl)cc2)c1`: the GFP response vs DMSO was 97.7% (inactive).

For `Nc1c(C(=O)O)ccc2c1C(=O)c1ccccc1C2=O`, the GFP response vs DMSO was 101% (inactive).

Take `C[n+]1cccc2c(Br)ccc([O-])c21`: the GFP response vs DMSO is 97.7% (inactive).

With `COc1cc(=O)n(C)c2c(O)cccc12`, the GFP response vs DMSO is 92.8% (inactive).

As to `CC(C)Nc1ncnc2ccc(Br)cc12`, the GFP response vs DMSO is 96.1% (inactive).

In the case of `CC(=O)NC(C)c1cc(Cl)c2cccnc2c1O` (centres undefined), the GFP response vs DMSO was 97.7% (inactive).

As for `Oc1c(Br)cc(Br)c2cccnc12`, the GFP response vs DMSO is 189% (active).

In the case of `CCCC(=O)Nn1cnc2c(c1=O)C1(CCCC1)Cc1ccccc1-2`, the GFP response vs DMSO is 94.5% (inactive).

As for `COc1ccccc1-c1cc(C(F)(F)F)nc(S(=O)(=O)CCCC(=O)NC(C)C)n1`, the GFP response vs DMSO was 104% (inactive) and 94.5% (inactive).

With `COc1cccc2c(O)cc(=O)n(C)c12`, the GFP response vs DMSO is 103% (inactive).

With `COc1ccc(N/C(C)=C/C(=O)c2ccccc2)cc1`, the GFP response vs DMSO is 94.5% (inactive).

In the case of `CS(=O)(=O)Oc1ccc(Br)c2cccnc12`, the GFP response vs DMSO is 103% (inactive).

Consider `OCCNc1ncnc2ccc(Br)cc12`, for which the GFP response vs DMSO is 109% (inactive).

As to `CNc1cccc2c1C(=O)c1ccccc1C2=O`, the GFP response vs DMSO is 104% (inactive).

As for `CC1=NNC(=O)/C1=C\c1cn(-c2ccccc2)nc1-c1ccc(F)cc1`, the GFP response vs DMSO is 124% (inactive).

Regarding `C=CCNc1nc(N)c([N+](=O)[O-])c(Nc2cccc(Cl)c2)n1`, the GFP response vs DMSO was 114% (inactive).

Take `Cc1cc(C)c2ccc(N)nc2c1O`: the GFP response vs DMSO is 99.3% (inactive).

For the molecule `CC(=O)CC(=O)Nc1ccc(C(N)=O)cc1`, the GFP response vs DMSO is 106% (inactive).

For `Cc1nc2c(O)cccc2cc1CO`, the GFP response vs DMSO was 101% (inactive).

On to `COc1ccccc1Nc1nc(NCC(C)C)nc(N)c1[N+](=O)[O-]`, for which the GFP response vs DMSO is 114% (inactive).

For `Cc1ccc(Nc2cc(=O)[nH]c(=O)[nH]2)cc1Cl`, the GFP response vs DMSO is 99.3% (inactive).

Consider `CNc1nc(N)c([N+](=O)[O-])c(Nc2ccccc2OC)n1`, for which the GFP response vs DMSO was 168% (active).

Take `Cc1ccc2c(Cl)cc(Cl)c(O)c2n1`: the GFP response vs DMSO is 138% (inactive).

As to `CCCOCc1ccc(O)c2ncccc12`, the GFP response vs DMSO was 104% (inactive).

In the case of `COc1ccccc1Nc1nc(NCCC(C)C)nc(N)c1[N+](=O)[O-]`, the GFP response vs DMSO was 114% (inactive).

Take `C[n+]1cccc2cccc([O-])c21`: the GFP response vs DMSO was 103% (inactive).

In the case of `Cc1ccc2nc(-c3ccc(NC(=O)c4cccnc4)cc3)oc2c1`, the GFP response vs DMSO is 104% (inactive).

Regarding `COc1ccc(OC)c2c(C)cc(C)nc12`, the GFP response vs DMSO is 99.3% (inactive).

For `CC(=O)NCCOc1cccc2cccnc12`, the GFP response vs DMSO is 104% (inactive).

Consider `COCCCNc1nc(N)c([N+](=O)[O-])c(Nc2ccccc2OC)n1`, for which the GFP response vs DMSO was 107% (inactive).

With `COC(=O)COc1c(Cl)cc(Cl)c2ccc(C)nc12`, the GFP response vs DMSO was 106% (inactive).

Turning to `COc1cc(OC)cc(C(=O)Nc2ccc(-c3nc4ccccc4o3)cc2)c1`, the GFP response vs DMSO is 112% (inactive).

`O=C(O)CCS(=O)(=O)c1nc(-c2cccs2)cc(C(F)(F)F)n1`: the GFP response vs DMSO was 106% (inactive).

As to `Cc1cc(C)c2ccc(C(=O)O)nc2c1O`, the GFP response vs DMSO is 88% (inactive).
